Each structure is given as a SMILES string. Among all 52,000 compounds or so, about 4,300 (8.3%) were called active. Shown is part of a subset that was picked to be rich in actives. A number with no mark means an inactive call. Cut-off read from the data, not from the text of the source: active = survival mostly below about 52% (no sharp cut-off); inactive = mostly above about 56%.

The assay has as its system DeltatarO mutant. Description: S. aureus survival, RN4220 and DeltatarO strains – OD600, teichoic acid synthesis inhibitors, primary screen (AID 463173). As to conditions: S. aureus RN4220 wild type/DeltatarO growth, OD600, 18 h, active compounds read low, screened at 18.75 µg/mL (by protocol).
Turning to `COc1ccccc1CNC(=O)CCCn1c(=O)c2ccccc2n(Cc2ccc(C)cc2)c1=O`, the survival is 132%.

`CCOC(=O)c1cc(-c2ccc(C)cc2)nn1Cc1ccccc1`: the survival is -12% (active). In the case of `CC(C)(C)c1ccc(C(=O)Nc2nc3nc(-c4ccccc4)cc(=O)n3[nH]2)cc1`, the survival is 94%. To `Cc1ccc(-c2noc(C3CC(=O)N(c4ccc5c(c4)OCCO5)C3)n2)cc1` (stereo not drawn) belongs 46% (active); to `COc1cc(NS(=O)(=O)c2cc(Br)cc3c2N(C(C)=O)C(C)C3)cc(OC)c1` (stereo not drawn), 20% (active).

Consider `COc1ccc(OCC(=O)N2CCN(C(=O)c3cccc(OC)c3)CC2)cc1`, for which the survival was 72%.

As to `O=C(Nc1cccs1)Nc1cc(C(F)(F)F)ccc1Cl`, the survival is 11% (active). Regarding `O=C(NCCSc1c[nH]c2ccccc12)c1ccccc1Cl`, the survival is 57%. Regarding `CCC(c1nnnn1CCOC)N1CCN(c2nc3ccccc3s2)CC1` (stereo not drawn), the survival was 87%. The same measure for `COc1ccc(CNC(=O)CCc2c(C)nn(-c3ccc(N4CCCC4)nn3)c2C)c(OC)c1`: 75%; for `COc1ccc(C2C=C(c3cccc(OC)c3)Nc3c(C(=O)Nc4ccccc4)cnn32)cc1` (stereo not drawn): 52%; for `COc1ccc(CNC(=O)c2cc(-c3ccc(OC)cc3)nc3n[nH]c(-c4cccc([N+](=O)[O-])c4)c23)cc1`: 68%. To `O=C(CCS(=O)(=O)c1cc(Br)cc2c1N(C(=O)C1CC1)CC2)N1CCN(c2ccccc2)CC1` belongs 91%; to `N#Cc1cnc(SCCc2ccccc2)nc1N`, 81%; to `Cc1ccc(-n2ncc(C(=O)NCCN3CCc4ccccc4C3)c2C2CCNCC2)cc1C`, 95%. On to `COc1cc2c(C(=O)N3CCN(c4ccc(F)cc4)CC3)cn(CC(C)C)c(=O)c2cc1OC`, for which the survival was 56%. With `COc1ccc(C(=O)NCCc2nc3ccccc3[nH]2)cc1`, the survival was 127%. Regarding `COc1ccc(NC(=O)CSc2nc3ccccc3n2CC(=O)NCc2ccc(F)cc2)cc1`, the survival is -5% (active). The same measure for `COc1cc(NC(=O)C2CCN(c3nc4ccccc4nc3C(F)(F)F)CC2)cc(OC)c1`: 101%; for `Cc1ccc(-c2csc(-c3nc(-c4ccc(Br)s4)cs3)n2)cc1`: 82%. To `COc1ccccc1NC(=O)c1c(NC(=O)COc2ccccc2)sc2c1CCCCC2` belongs 85%. To `Cc1ccc2occ(CC(=O)Nc3ccc(S(=O)(=O)N4CCC(C)CC4)cc3)c2c1` belongs 55% (active).

For `N#C/C(=C/c1ccc(O)cc1)c1nc(-c2ccc(-c3ccccc3)cc2)cs1`, the survival is 9% (active). To `CCOc1ccc(-c2nc(CSCC(=O)NCc3ccc(C)cc3)c(C)o2)cc1` belongs 78%. To `COc1ccccc1C(=O)N(Cc1nc(-c2cccc(C)c2)no1)C(C)C` belongs 62%; to `CNS(=O)(=O)c1cn(CC(=O)N2CCN(c3ccc(Cl)cc3)CC2)cc1S(=O)(=O)NC`, 106%.

Take `Cc1ccc(Nc2c(-c3ccsc3)nc3c(C)cccn23)cc1`: the survival is 20% (active). The same measure for `Cc1ccc(Cn2c(Cc3ccccc3)nc3ccccc32)cc1`: -1% (active).

In the case of `O=C(c1ccc(F)cc1)n1nc(-c2cccnc2)nc1NCc1ccc(F)cc1`, the survival was 73%. The same measure for `COc1cccc(Nc2sc(C(=O)c3ccc(Cl)cc3)c(N)c2C(=O)NCc2ccc(C)cc2)c1`: 95%; for `O=C(NCC(c1cccnc1)N1CCc2ccccc21)c1ccccc1Br` (stereo not drawn): 56%. For `O=C(CN1CCC(C(=O)c2ccc(F)cc2)CC1)Nc1ccccc1`, the survival is 83%. On to `COC(=O)c1ccccc1NC(=O)Cn1cc(S(=O)(=O)Cc2ccccc2F)c2ccccc21`, for which the survival was 94%. On to `N#Cc1cc2c(nc1SCC(=O)N1CCOCC1)CCC2`, for which the survival was 97%. To `CC(C)(C)C(=O)N1c2ccccc2CCc2ccccc21` belongs 84%. The same measure for `Cc1cccn2c(=O)c3cc(C#N)c(=O)n(-c4nnc(SCc5ccc(Cl)cc5)s4)c3nc12`: 81%; for `Cc1cc2[nH]c(=O)c(=O)[nH]c2cc1S(=O)(=O)N1CCN(c2cccc(C(F)(F)F)c2)CC1`: 78%; for `CCOc1ccc(-c2noc(CSc3nnc(-c4ccccc4)n3-c3ccccc3)n2)cc1`: 66%. The same measure for `O=C1c2[nH]nc(-c3ccccc3O)c2C(c2cccc(Cl)c2)N1Cc1cccnc1` (stereo not drawn): 65%; for `CC1CN(C(=O)CCC(=O)NCc2ccc(F)cc2)c2cc(Cl)ccc2O1` (stereo not drawn): 80%. Take `CC(=O)c1cccc(NC(=O)C(Cc2ccccc2)NS(=O)(=O)c2ccc(Br)s2)c1` (stereo not drawn): the survival is 116%. For the compound `Cc1ccc(OCc2nc(-c3ccc(C(=O)N4CCN(c5cc(Cl)ccc5C)CC4)cc3)oc2C)cc1`, the survival is 76%. For `Cc1c(CN(C)C(=O)c2cc(-c3ccccc3)nc3ccc(Br)cc23)cnn1C`, the survival is 30% (active). To `O=C(CN1C(=O)CCSc2ccccc21)Nc1ccc(C(F)(F)F)cc1` belongs 111%. The same measure for `C=CCn1c(NC)nc2c1c(=O)[nH]c(=O)n2C`: 105%; for `CC(C)COc1ccc(C(=O)N2CCN(CCc3ccccn3)CC2)cc1`: 63%. Consider `CC(C)Oc1ccc(CNC(=O)c2ccc(Cn3c(=O)c4cccn4c4cccnc43)cc2)cc1`, for which the survival was 55%. With `COc1ccc(OCCn2c(C)nc3cc(C)c(C)cc32)cc1`, the survival is 57%.

Turning to `CCN(c1ccccc1)S(=O)(=O)c1ccc(NC(=O)c2nc(S(C)(=O)=O)ncc2Cl)cc1`, the survival is -1% (active).

Regarding `CSc1ccc(CCNC(=O)c2cnc3c(C)cccn3c2=O)cc1`, the survival was 89%.

Turning to `CNC(=O)c1ccc(NC(=O)COc2ccc(-c3nn(C)c(=O)c4ccccc34)cc2)cc1`, the survival was 62% (active). The same measure for `CC1=C(c2ccc(Cl)cc2)S(=O)(=O)N=C1N1CCC(C(=O)NCCc2ccco2)CC1`: 81%. As to `Cc1cc(C)nc(SCC(=O)Oc2ccc3oc(=O)cc(C)c3c2)n1`, the survival was 95%. As to `CCN1CCSc2ccc(C(=O)NCc3ccc(F)cc3)cc21`, the survival is 97%. As for `Cc1oc(C)c2c(=O)cc(-c3ccc4c(c3)OCO4)cc(OC(=O)c3ccccc3Br)c12`, the survival is 106%. To `Cc1ccccc1NC(=O)CSc1nc2ccc(NC(=O)c3cccs3)cc2s1` belongs 91%; to `CC1=C(c2ccc(C(C)C)cc2)S(=O)(=O)N=C1N1CCC(C(=O)NCc2ccccc2)CC1`, -1% (active). To `Cc1cccc(-c2noc(-c3cc(C(C)C)[nH]n3)n2)c1` belongs 97%; to `Cc1ccc(Cl)cc1-n1ncc2c(Nc3cccc(C)c3C)ncnc21`, 82%; to `CCOc1ccccc1CNC(=O)CCC(=O)N1CCSc2ccccc21`, 107%.

In the case of `Cc1ccc(N(C)S(=O)(=O)c2nnc(NC(=O)c3ccco3)s2)cc1`, the survival was 57%.

On to `COc1ccc2c(c1)CC(C(=O)NCCN1CCN(c3cccc(C)c3C)CC1)CO2` (stereo not drawn), for which the survival was 76%. To `Cc1ccc(Cn2c(CCNC(=O)C(C)C)nc3ccccc32)cc1` belongs 78%; to `Cc1ccc(NC(=O)C2CCCN(S(=O)(=O)c3ccc4c(c3)oc(=O)n4C)C2)cc1Cl` (stereo not drawn), 76%.

Take `COC(=O)c1cc2oc(C)cc2n1Cc1ccccc1Cl`: the survival is -8% (active).

Consider `COc1ccc(Cn2nnc3c(=O)[nH]c(C4CCCN(C(=O)c5ccccc5Cl)C4)nc32)cc1OC` (stereo not drawn), for which the survival is 80%. `CCN1CCN(CCCNC(=O)c2ccc3nc(Cc4ccccc4)oc3c2)CC1`: the survival is 105%. The same measure for `COc1ccc(C(=O)NCCc2sc(-c3cccc(F)c3)nc2C)cc1`: 67%; for `O=C(c1ccc(-c2cccc(C(F)(F)F)c2)o1)N1CCOCC1`: 84%.

As to `O=C(NCCc1ccccc1)c1cc(Sc2ccc(F)cc2F)nc2ccccc12`, the survival is 98%. The same measure for `Cc1ccc(-c2[nH]c3ccccc3c2SCCNC(=O)c2ccc(S(=O)(=O)N(C)C)cc2)cc1`: 105%. Consider `CC(C)(C)c1ccc(S(=O)(=O)c2cnc(SCC(=O)Nc3ccc4c(c3)OCCO4)[nH]c2=O)cc1`, for which the survival was 120%. With `Cc1ccc(NC(=O)CSc2nc3c(c(=O)[nH]2)CN(Cc2ccccc2)CC3)cc1Cl`, the survival is 70%. To `O=C(CSc1nnc(-c2cccc(Cl)c2)o1)N1CCc2ccccc21` belongs 85%; to `O=C(NCc1ccccc1)C(=O)NCC(c1cccnc1)N1CCN(c2ccccc2)CC1` (stereo not drawn), 45% (active). For the compound `Cc1ccc(NCc2ccccc2-c2nnc(-c3ccccc3Cl)o2)c(C)c1`, the survival was 83%.

Take `Cc1ccc(NC(=O)/C(C#N)=C/c2ccc(C(C)C)cc2)cc1C`: the survival was 81%. The same measure for `CCOc1ccc(CN2CCc3nc(N4CCN(c5ccccn5)CC4)ncc3C2)cc1OC`: 120%; for `Cc1nn2c(=O)cc(COC(=O)c3cccc(NC(=O)c4ccc(C(C)(C)C)cc4)c3)nc2s1`: 85%; for `Cc1ccc(NS(=O)(=O)c2ccc3[nH]c4c(c3c2)CCCCCC4)cc1Cl`: 72%. To `Cc1ccc(NC(=O)CSc2cn(CC(=O)N3CCCC3)c3ccccc23)cc1Cl` belongs 84%; to `Cc1nn(-c2ccccc2)c2sc(C(=O)Nc3ccccc3Br)cc12`, 9% (active). In the case of `COc1ccc(-c2nc(C)c(CCNS(=O)(=O)c3cc(C)c(C)cc3C)s2)cc1`, the survival was 72%. The same measure for `Cc1ccc(C(=O)Nc2cccc(O)c2)cc1S(=O)(=O)N1CCCCCC1`: 79%; for `CCOC(=O)c1c(C)oc2ccc(N(C(=O)c3ccncc3)S(=O)(=O)c3ccc(F)cc3)cc12`: 28% (active).

Regarding `O=C(Cn1c(=O)c(C(F)(F)F)nc2ccccc21)Nc1cccc(Br)c1`, the survival is 99%.

Consider `COc1ccc(C(=O)Nc2ccc(-c3nnc4n3CCCCC4)cc2)cc1OC`, for which the survival was 57%. The same measure for `COc1cccc(CNC(=O)c2cc3c(=O)oc4ccc(C)cc4c3s2)c1`: 73%; for `CCN(Cc1ccccc1)Cc1c(O)ccc2c(=O)c(-c3ccccc3Cl)c(C(F)(F)F)oc12`: 74%. To `CC1=C(c2ccc(C)c(C)c2)S(=O)(=O)N=C1N1CCC(C(=O)N2CCC(C)CC2)CC1` belongs 72%. The same measure for `CC(C)Sc1ncc(Cl)c(C(=O)N(Cc2ccc(F)cc2)C2CCS(=O)(=O)C2)n1` (stereo not drawn): 76%. In the case of `CCN(CC)CCCNC(=O)CSc1c2c(nc3cc(Cl)ccc13)CCCC2`, the survival is 109%. In the case of `CCOC(=O)c1cc(-c2ccc(F)cc2)n(CCC(=O)Nc2ccccc2OC)c1C`, the survival was 101%.

(Values after PubChem BioAssay AID463173 (ICCB-Longwood Screening Facility, Harvard Medical School, 2010).)
